Compound activity from PubChem BioAssay.
Shown are actives, neighbours in structure and some others; about 0.93% of the full set was active somewhere.
RPL19A-GFP yeast – modulators of TOR pathway RPL19A-GFP in S. cerevisiae | S. cerevisiae RPL19A-GFP strain, flow cytometry, 3 h; hits give low values | percent response vs DMSO, % at 10 µM | 330,000 tested, 0.3% active | AID 2025;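 active = percent response vs DMSO below 50%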;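 note: median channel GFP fluorescence of the barcoded RPL19A-GFP strain; lower means less RPL19A-GFP as with rapamycin TOR inhibition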
AGP1-GFP MLPCN – yeast TOR pathway AGP1-GFP modulation; 320,000 tested, 0.02% active; S. cerevisiae AGP1-GFP multiplex flow cytometry, 3 h; GFP as percent of DMSO wells; GFP response vs DMSO, % at 10 µM;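 active = GFP response relative to DMSO above a set limit, near screen average plus 3 SD, cut at about 150% in these data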;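 note: median GFP channel fluorescence of the gated AGP1 strain per well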
CIT2 TOR yeast – alters CIT2-GFP fluorescence in TOR pathway yeast screen | 320,000 tested, 0.065% active | S. cerevisiae CIT2-GFP strain, flow cytometry, 3 h; 100 means same as DMSO wells | GFP response vs DMSO, % at 10 µM;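 active = GFP response relative to DMSO above a set limit, near the screen mean plus 3 SD, cut at about 150% in these data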;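 note: ratio of well median GFP fluorescence to mean of DMSO wells on the plate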
MEP2 TOR yeast – alters MEP2-GFP fluorescence in TOR pathway yeast screen. S. cerevisiae MEP2-GFP strain, flow cytometry GFP, 3 h; 100% = DMSO control level. AID 2016. 330,000 tested, 0.51% active. GFP response vs DMSO, % at 10 µM;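 active = GFP response versus DMSO above a set limit, roughly screen mean plus 3 SD, cut at about 180% in these data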;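 note: median GFP fluorescence of the barcode-gated MEP2-GFP cells per well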
LAP4-GFP MLPCN – alters LAP4-GFP fluorescence in TOR pathway yeast screen; S. cerevisiae LAP4-GFP multiplex, flow cytometry GFP, 3 h; median GFP as percent of DMSO wells; GFP response vs DMSO, % at 10 µM; 320,000 tested, 0.34% active; AID 2023;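 active = GFP response vs DMSO above a set limit, about the screen mean plus 3 SD, cut at about 150% in these data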
LAP4 cherry2 – yeast LAP4-GFP modulation, second cherry pick | 590 tested, 20% active | GFP response vs DMSO, % at 10 µM | S. cerevisiae LAP4-GFP strain, flow cytometry GFP, 3 h | shares compounds with LAP4-GFP MLPCN | AID 2621;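 active = GFP signal as percent of the solvent control above about 150%, meaning raised reporter expression, limit read from the data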
MEP2-GFP pick2 – second confirmation of modulators of TOR reporter MEP2-GFP in yeast; shares compounds with LAP4-GFP MLPCN; S. cerevisiae MEP2-GFP strain, flow cytometry GFP, 3 h; GFP response vs DMSO, % at 10 µM; 590 tested, 10% active; AID 2622;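 active = GFP signal above 150% of the solvent control wells, that is a rise of more than half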;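 note: median channel GFP fluorescence of all gated yeast cells per well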
RPL19A-GFP pick2 – yeast RPL19A-GFP TOR reporter modulation, second cherry pick. shares compounds with LAP4-GFP MLPCN. 590 tested, 3% active. GFP response vs DMSO, % at 10 µM. S. cerevisiae RPL19A-GFP strain, flow cytometry GFP, 3 h; hits give low values; 100% means same as DMSO wells;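 active = under 65% GFP response relative to DMSO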;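 note: median GFP channel fluorescence per well over the all cells gate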
CIT2-GFP pick2 – second confirmation of modulators of TOR reporter CIT2-GFP in yeast; shares compounds with LAP4-GFP MLPCN; S. cerevisiae CIT2-GFP strain, flow cytometry GFP, 3 h; DMSO control wells read 100%; GFP response vs DMSO, % at 10 µM; 590 tested, 8% active; AID 2624;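 active = GFP response vs DMSO above about 150%, limit read from the data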;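 note: median green fluorescence per well over all gated yeast cells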
AGP1 GFP CP2 – reconfirmed modulator of AGP1-GFP TOR reporter in yeast; shares compounds with LAP4-GFP MLPCN; S. cerevisiae AGP1-GFP strain, flow cytometry GFP, 3 h; percent response vs DMSO, % at 10 µM; 590 tested, under 10 active; AID 2643;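 active = over 150 percent of DMSO response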;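 note: median GFP channel fluorescence over all cells without mother daughter split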
Yeast autofluor – counter-screen for compound autofluorescence in yeast s288c cells. shares compounds with LAP4-GFP MLPCN. S. cerevisiae s288c, 520 nm autofluorescence, flow cytometry, 3 h; hits give high values; zero means same as solvent-only cells. fluorescence change (kMESF span) at 33 µM. 610 tested, under 10 active;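 active = fluorescence span over the dose series, or activity score, above about 33, limit read from the data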
s288c autofl DR – TOR screen hit shows autofluorescence in yeast s288c; shares compounds with LAP4-GFP MLPCN; S. cerevisiae s288c parental, compound autofluorescence, flow cytometry, 3 h; fluorescence change (span) at 33 µM; 110 tested, under 10 active;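 active = fluorescence change span, or the activity score built from it, above 25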
TORC1 bypass – stops wildtype yeast growth while TORC1 bypass cells still grow; shares compounds with LAP4-GFP MLPCN; growth rating (0-3) at 30 µM; S. cerevisiae BY4741 spot growth rating, 48-72 h; hits give low values; AID 504456; 120 tested, under 10 active;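 active = growth rating at most 1 for wild type yeast while the TORC1 bypass strain still grows fully, rated 3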
Of the large screens only hits and unclear results are named; the others gave an inactive call (follow-up assays come after a bar, where shown).

O=C1N(c2ccccc2C(F)(F)F)O[C@]1(c1ccccc1)C1CCCC1	none | LAP4 cherry2 inactive | MEP2-GFP pick2 inactive | RPL19A-GFP pick2 inactive | CIT2-GFP pick2 inactive | AGP1 GFP CP2 inactive | Yeast autofluor inactive
Oc1c(Br)cc(Br)cc1/C=N/c1nccs1	LAP4-GFP MLPCN 194 | LAP4 cherry2 inactive | MEP2-GFP pick2 inactive | RPL19A-GFP pick2 inactive | CIT2-GFP pick2 inactive | AGP1 GFP CP2 inactive
COc1ccc(OC)c(S(=O)(=O)ON2C(=O)c3ccccc3C2=O)c1	LAP4-GFP MLPCN 182 | Yeast autofluor inactive
Cc1ccc(S(=O)(=O)N2CC(C(=O)O)=CC[C@H]2c2ccc(Cl)cc2)cc1	LAP4-GFP MLPCN 159.2 | LAP4 cherry2 inactive | MEP2-GFP pick2 inactive | RPL19A-GFP pick2 inactive | CIT2-GFP pick2 inactive | AGP1 GFP CP2 inactive | Yeast autofluor inactive
C#CCOCCOCCOCCNc1nc(N2CCN(C(=O)CCCCCCCCCCNC(=O)[C@H](CCCCN)n3cc(CCO)nn3)CC2)nc(N2CCN(C(=O)CCCCCCCCCCNC(=O)[C@H](CCCCN)n3cc(C[C@@H](C)CC)nn3)CC2)n1	LAP4-GFP MLPCN 161 | LAP4 cherry2 inactive | MEP2-GFP pick2 152 | RPL19A-GFP pick2 inactive | CIT2-GFP pick2 inactive | AGP1 GFP CP2 inactive | Yeast autofluor inactive
Cc1c(C(N)=O)c(N)c(C(=O)c2ccccc2)n1-c1ccccc1	none
O=[N+]([O-])c1cccnc1S(=O)(=O)c1ccccc1	none
CC(C)NC(=O)COc1ccc(OCc2ccccc2)cc1	none
COC(=O)CNC(=O)C(C)(C)Oc1ccc(Cl)cc1	none (no result: LAP4-GFP MLPCN)
CC(C)(C)n1nc(-c2ccc(Cl)cc2)c2c(N)ncnc21	RPL19A-GFP yeast 43, LAP4-GFP MLPCN 182 | Yeast autofluor inactive | s288c autofl DR inactive | TORC1 bypass inactive
O=C(COC(=O)c1ccccc1C(=O)OCC(=O)NCCc1c[nH]c2ccccc12)NCCc1c[nH]c2ccccc12	LAP4-GFP MLPCN 155 | LAP4 cherry2 inactive | MEP2-GFP pick2 inactive | RPL19A-GFP pick2 inactive | CIT2-GFP pick2 inactive | AGP1 GFP CP2 inactive
O=C(CCNC(=O)N1CCn2c1nc1ccccc12)NCc1ccc(F)cc1	none | LAP4 cherry2 inactive | MEP2-GFP pick2 inactive | RPL19A-GFP pick2 inactive | CIT2-GFP pick2 inactive | AGP1 GFP CP2 inactive
Cc1ccc(C(=O)Oc2oc(-c3ccco3)nc2C=Nc2ccc(Cl)cc2)cc1	LAP4-GFP MLPCN 223 | Yeast autofluor inactive
O=C(C1CCN(Cc2ccc(F)cc2)CC1)N(CCc1ccccc1)Cc1ccccc1	none
CCN1CCN(C(=O)C2=CC(c3ccc(OC)cc3)=NS(=O)(=O)N2C)CC1	LAP4-GFP MLPCN 167 | LAP4 cherry2 inactive | MEP2-GFP pick2 inactive | RPL19A-GFP pick2 inactive | CIT2-GFP pick2 inactive | AGP1 GFP CP2 inactive
N#C/C(N=Nc1ccccc1O)=N\Nc1ccccc1O	LAP4-GFP MLPCN 183 | LAP4 cherry2 inactive | MEP2-GFP pick2 inactive | RPL19A-GFP pick2 inactive | CIT2-GFP pick2 inactive | AGP1 GFP CP2 inactive
Cc1ccc(CN2C(=O)[C@H]3Cc4c([nH]c5ccccc45)C(C)(C)N3C2=O)cc1	LAP4-GFP MLPCN 156 | LAP4 cherry2 inactive | MEP2-GFP pick2 inactive | RPL19A-GFP pick2 inactive | CIT2-GFP pick2 inactive | AGP1 GFP CP2 inactive
Cc1cc(=O)oc2cc(OCC(=O)NCCCn3ccnc3)ccc12	none
O=C(NNC(=S)NC(=O)c1ccco1)c1ccc(F)cc1	LAP4-GFP MLPCN 218 | Yeast autofluor inactive
CCN1C(=O)/C(=C\C(=O)c2cccs2)c2cc(Br)ccc21	LAP4-GFP MLPCN 196 | Yeast autofluor inactive
Cc1ccc(C(=O)NNC(=S)NC(=O)COc2ccccc2)cc1	LAP4-GFP MLPCN 275 | Yeast autofluor inactive | s288c autofl DR inactive | TORC1 bypass inactive
COC(=O)c1c(C(=O)OC)c(-c2ccc(F)cc2)n2c1CS(=O)C2 (stereo unspecified)	none
O=C(NNC(=O)c1sccc1-n1cccc1)c1cccc(Cl)c1	LAP4-GFP MLPCN 203 | LAP4 cherry2 inactive | MEP2-GFP pick2 inactive | RPL19A-GFP pick2 inactive | CIT2-GFP pick2 inactive | AGP1 GFP CP2 inactive
O=C(CN(Cc1ccccc1Cl)C(=O)c1csnn1)NCc1ccc(F)cc1	none
CCCCN(CCCNC(=O)c1ccc(CS(=O)(=O)c2c(Cl)cccc2Cl)o1)Cc1ccccc1	none
COc1ccc(C2(CNC(C)=O)CCCC2)cc1OC	none
O=C(NCCc1ccc(Cl)cc1)C(=O)Nc1cc2c3c(c1)CC(=O)N3CCC2	none
CC#CCN1c2ccccc2[C@]23C[C@@H](C(=O)OC)N(C(=O)c4ccc(Br)cc4)C2=NC(C(=O)OC)=C(C(=O)OC)[C@H]13	none
CNc1nc(N)c([N+](=O)[O-])c(Nc2cc(OC)ccc2OC)n1	none (no result: RPL19A-GFP yeast, AGP1-GFP MLPCN, CIT2 TOR yeast, MEP2 TOR yeast, LAP4-GFP MLPCN) | s288c autofl DR inactive | TORC1 bypass inactive
Cc1ccc(C(=O)c2ccc([N+](=O)[O-])cc2)cc1	none
CC(C)(C)c1cc(C(c2cccnc2)N2CCN(CCO)CC2)cc(C(C)(C)C)c1O (stereo unspecified)	LAP4-GFP MLPCN 161 | Yeast autofluor inactive
O=C(Cc1ccccc1)NNc1c2ccccc2nc2ccccc12	none
Nc1nc(NCCN2CCOCC2)nc(Nc2cccc(F)c2)c1[N+](=O)[O-]	none (no result: RPL19A-GFP yeast, AGP1-GFP MLPCN, CIT2 TOR yeast, MEP2 TOR yeast, LAP4-GFP MLPCN) | s288c autofl DR inactive | TORC1 bypass inactive
CC(C)(C)C(=O)NCC12C=CC(O1)C1C(=O)N(c3ccccc3)C(=O)C12 (stereo unspecified)	none
CCOc1cccc2sc(Nc3nc4ccc(NC(C)=O)cc4s3)nc12	none
CC(Oc1ccc(Cl)cc1)C(=O)NNC(=S)NC(=O)c1ccco1 (stereo unspecified)	LAP4-GFP MLPCN 242 | Yeast autofluor inactive | s288c autofl DR inactive | TORC1 bypass inactive
